# Laboratory results: the supplement of paper PMC8728848
# This excerpt belongs to a sample that is enriched for the strongest signals.
# Tests used:
# Assay in all cases: glycan array binding signal (z-score within array); higher = stronger binding
# Conditions in all cases: glycan notation: IUPAC condensed, linker removed
# [1] = molecular target: Fuc(a1-2)Gal(b1-3)GlcNAc6S
# In short: (§1)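 Arrays were curated from the Consortium for Functional Glycomics database, 3228 in total, and kept only where the protein sequence was available. Binding is expressed as a within-array Z-score. This score was averaged across arrays of the same protein sequence at different concentrations or buffers and across linkers, and negative values can be read as non-binding.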
# [2] = molecular target: Fuc(a1-2)Gal(b1-4)GlcNAc(b1-2)Man(a1-3)[Fuc(a1-2)Gal(b1-4)GlcNAc(b1-2)Man(a1-6)]Man(b1-4)GlcNAc(b1-4)GlcNAc
# In short: as §1
# [3] = molecular target: Fuc(a1-2)Gal6S(b1-3)GlcNAc
# In short: as §1
# [4] = molecular target: Fuc(a1-2)[GalNAc(a1-3)]Gal(b1-4)Glc
# In short: as §1
# [5] = molecular target: Fuc(a1-2)[GalNAc(a1-3)]Gal(b1-4)GlcNAc(b1-2)Man(a1-3)[Fuc(a1-2)[GalNAc(a1-3)]Gal(b1-4)GlcNAc(b1-2)Man(a1-6)]Man(b1-4)GlcNAc(b1-4)GlcNAc
# In short: as §1
# [6] = molecular target: Fuc(a1-2)[GalNAc(b1-3)]Gal
# In short: as §1
# [7] = molecular target: Fuc(a1-3)[Gal(b1-4)]GlcNAc
# In short: as §1
# [8] = molecular target: Fuc(a1-3)[Gal(b1-4)]GlcNAc(b1-6)[Gal(b1-3)GlcNAc(b1-3)]Gal(b1-4)Glc
# In short: as §1
# [9] = molecular target: Fuc(a1-3)[Gal3S(b1-4)]GlcNAc6S
# In short: as §1
# [10] = molecular target: Gal(a1-3)Gal(b1-3)GlcNAc(b1-3)GalNAc
# In short: as §1
# [11] = molecular target: Gal(a1-3)Gal(b1-3)[Fuc(a1-4)]GlcNAc(b1-2)Man(a1-3)[Gal(a1-3)Gal(b1-3)[Fuc(a1-4)]GlcNAc(b1-2)Man(a1-6)]Man(b1-4)GlcNAc(b1-4)GlcNAc
# In short: as §1
# Gal(a1-3)GalNAc = molecular target: Gal(a1-3)GalNAc
# In short: as §1
# [12] = molecular target: Gal(b1-3)GlcNAc(b1-3)Gal(b1-3)GlcNAc
# In short: as §1
# [13] = molecular target: Gal(b1-3)GlcNAc(b1-3)Gal(b1-4)GlcNAc(b1-2)Man(a1-3)[Gal(b1-3)GlcNAc(b1-3)Gal(b1-4)GlcNAc(b1-2)Man(a1-6)]Man(b1-4)GlcNAc(b1-4)GlcNAc
# In short: as §1
# [14] = molecular target: Gal(b1-3)GlcNAc(b1-6)[Gal(b1-3)]GalNAc
# In short: as §1
# [15] = molecular target: Gal(b1-3)[Fuc(a1-4)]GlcNAc(b1-2)Man
# In short: as §1
# [16] = molecular target: Gal(b1-3)[Fuc(a1-4)]GlcNAc(b1-2)Man(a1-3)[Gal(b1-3)[Fuc(a1-4)]GlcNAc(b1-2)Man(a1-6)]Man(b1-4)GlcNAc(b1-4)[Fuc(a1-6)]GlcNAc
# In short: as §1
# [17] = molecular target: Gal(b1-3)[Fuc(a1-4)]GlcNAc(b1-3)Gal(b1-3)[Fuc(a1-4)]GlcNAc
# In short: as §1
# [18] = molecular target: Gal(b1-4)GlcNAc(b1-2)Man(a1-3)[GlcNAc(b1-2)Man(a1-6)]Man(b1-4)GlcNAc(b1-4)GlcNAc
# In short: as §1
# [19] = molecular target: Gal(b1-4)GlcNAc(b1-2)[Gal(b1-4)GlcNAc(b1-6)]Man(a1-6)[Gal(b1-4)GlcNAc(b1-2)Man(a1-3)]Man(b1-4)GlcNAc(b1-4)GlcNAc
# In short: as §1
# [20] = molecular target: Gal(b1-4)GlcNAc(b1-3)Gal(b1-4)Glc
# In short: as §1
# [21] = molecular target: Gal(b1-4)GlcNAc(b1-3)Gal(b1-4)GlcNAc(b1-2)Man(a1-3)[Gal(b1-4)GlcNAc(b1-3)Gal(b1-4)GlcNAc(b1-2)Man(a1-6)]Man(b1-4)GlcNAc(b1-4)GlcNAc
# In short: as §1
# [22] = molecular target: Gal(b1-4)GlcNAc(b1-3)Gal(b1-4)GlcNAc(b1-3)Gal(b1-4)GlcNAc(b1-2)[Gal(b1-4)GlcNAc(b1-3)Gal(b1-4)GlcNAc(b1-3)Gal(b1-4)GlcNAc(b1-6)]Man(a1-6)[Gal(b1-4)GlcNAc(b1-3)Gal(b1-4)GlcNAc(b1-3)Gal(b1-4)GlcNAc(b1-2)Man(a1-3)]Man(b1-4)GlcNAc(b1-4)[Fuc(a1-6)]GlcNAc
# In short: as §1
# [23] = molecular target: Gal(b1-4)GlcNAc(b1-3)Gal(b1-4)GlcNAc(b1-3)Gal(b1-4)GlcNAc(b1-3)Gal(b1-4)GlcNAc(b1-3)Gal(b1-4)GlcNAc(b1-2)Man(a1-3)[Gal(b1-4)GlcNAc(b1-3)Gal(b1-4)GlcNAc(b1-3)Gal(b1-4)GlcNAc(b1-3)Gal(b1-4)GlcNAc(b1-3)Gal(b1-4)GlcNAc(b1-2)Man(a1-6)]Man(b1-4)GlcNAc(b1-4)GlcNAc
# In short: as §1
# [24] = molecular target: Gal(b1-4)GlcNAc(b1-3)Gal(b1-4)GlcNAc(b1-3)Gal(b1-4)GlcNAc(b1-3)Gal(b1-4)GlcNAc(b1-3)Gal(b1-4)GlcNAc(b1-2)[Gal(b1-4)GlcNAc(b1-3)Gal(b1-4)GlcNAc(b1-3)Gal(b1-4)GlcNAc(b1-3)Gal(b1-4)GlcNAc(b1-3)Gal(b1-4)GlcNAc(b1-6)]Man(a1-6)[Gal(b1-4)GlcNAc(b1-3)Gal(b1-4)GlcNAc(b1-3)Gal(b1-4)GlcNAc(b1-3)Gal(b1-4)GlcNAc(b1-3)Gal(b1-4)GlcNAc(b1-2)Man(a1-3)]Man(b1-4)GlcNAc(b1-4)[Fuc(a1-6)]GlcNAc
# In short: as §1
# [25] = molecular target: Gal3S(b1-4)[Fuc(a1-3)]Glc6S
# In short: as §1
# [26] = molecular target: Gal3S(b1-4)[Fuc(a1-3)]GlcNAc6S
# In short: as §1
# Gal3S6S(b1-4)GlcNAc = molecular target: Gal3S6S(b1-4)GlcNAc
# In short: as §1
# Gal6S(b1-4)Glc6S = molecular target: Gal6S(b1-4)Glc6S
# In short: as §1
# Gal6S(b1-4)GlcNAc6S = molecular target: Gal6S(b1-4)GlcNAc6S
# In short: as §1
# [27] = molecular target: GalNAc(b1-4)GlcNAc(b1-2)Man(a1-3)[GalNAc(b1-4)GlcNAc(b1-2)Man(a1-6)]Man(b1-4)GlcNAc(b1-4)GlcNAc
# In short: as §1
# [28] = molecular target: GlcNAc(a1-4)Gal(b1-4)GlcNAc(b1-3)Gal(b1-4)GlcNAc
# In short: as §1
# [29] = molecular target: GlcNAc(b1-3)Gal(b1-4)GlcNAc(b1-2)Man(a1-3)[GlcNAc(b1-3)Gal(b1-4)GlcNAc(b1-2)Man(a1-6)]Man(b1-4)GlcNAc(b1-4)[Fuc(a1-6)]GlcNAc
# In short: as §1
# [30] = molecular target: GlcNAc(b1-3)Gal(b1-4)GlcNAc(b1-3)Gal(b1-4)GlcNAc(b1-3)Gal(b1-4)GlcNAc(b1-2)Man(a1-3)[GlcNAc(b1-3)Gal(b1-4)GlcNAc(b1-3)Gal(b1-4)GlcNAc(b1-3)Gal(b1-4)GlcNAc(b1-2)Man(a1-6)]Man(b1-4)GlcNAc(b1-4)[Fuc(a1-6)]GlcNAc
# In short: as §1
# GlcNAc(b1-3)Man = molecular target: GlcNAc(b1-3)Man
# In short: as §1
# [31] = molecular target: GlcNAc(b1-3)[GlcNAc(b1-4)][GlcNAc(b1-6)]GlcNAc
# In short: as §1
# [32] = molecular target: GlcNAc(b1-4)Gal(b1-4)GlcNAc
# In short: as §1
# [33] = molecular target: GlcNAc(b1-4)GlcNAc(b1-4)GlcNAc
# In short: as §1
# [34] = molecular target: GlcNAc(b1-4)GlcNAc(b1-4)GlcNAc(b1-4)GlcNAc(b1-4)GlcNAc(b1-4)GlcNAc
# In short: as §1
# [35] = molecular target: Neu5Ac(a2-3)Gal(b1-3)GlcNAc(b1-2)Man(a1-3)[GlcNAc(b1-4)][Neu5Ac(a2-3)Gal(b1-3)GlcNAc(b1-2)Man(a1-6)]Man(b1-4)GlcNAc(b1-4)GlcNAc
# In short: as §1
# [36] = molecular target: Neu5Ac(a2-3)Gal(b1-4)GlcNAc(b1-2)Man(a1-3)[Neu5Ac(a2-6)Gal(b1-4)GlcNAc(b1-2)Man(a1-6)]Man(b1-4)GlcNAc(b1-4)GlcNAc
# In short: as §1
# [37] = molecular target: Neu5Ac(a2-3)Gal6S(b1-4)GlcNAc
# In short: as §1
# [38] = molecular target: Neu5Ac(a2-3)[GalNAc(b1-4)]Gal(b1-4)GlcNAc
# In short: as §1
# Neu5Ac(a2-6)Gal = molecular target: Neu5Ac(a2-6)Gal
# In short: as §1
# [39] = molecular target: Neu5Ac(a2-6)Gal(b1-4)GlcNAc(b1-2)Man(a1-3)Man(b1-4)GlcNAc(b1-4)GlcNAc
# In short: as §1
# [40] = molecular target: Neu5Ac(a2-6)Gal(b1-4)GlcNAc(b1-2)Man(a1-3)[Neu5Ac(a2-3)Gal(b1-4)GlcNAc(b1-2)Man(a1-6)]Man(b1-4)GlcNAc(b1-4)GlcNAc
# In short: as §1
# [41] = molecular target: Neu5Ac(a2-6)Gal(b1-4)GlcNAc(b1-2)Man(a1-3)[Neu5Ac(a2-6)Gal(b1-4)GlcNAc(b1-2)Man(a1-6)]Man(b1-4)GlcNAc(b1-4)[Fuc(a1-6)]GlcNAc
# In short: as §1
# [42] = molecular target: Neu5Ac(a2-6)Gal(b1-4)GlcNAc(b1-3)Gal(b1-4)GlcNAc(b1-3)Gal(b1-4)GlcNAc(b1-2)Man(a1-3)[Neu5Ac(a2-6)Gal(b1-4)GlcNAc(b1-3)Gal(b1-4)GlcNAc(b1-3)Gal(b1-4)GlcNAc(b1-2)Man(a1-6)]GalNAc
# In short: as §1
binder,measurement,setting,value
"CLECb-Precomplexed (Mus musculus), P43025 (protein) MAKNGLVLCILVVSLLLDQTDGYPSRMKARKHSKRRVKAKDDDLKSQVEKLWREVNALKEMQALQTVCLRGTKVHKKCYLASEGLKHYHEANEDCISKGGTLVVPRNSDEINALRDYGKRSLPGVNDFWLGINDMVTEGKFLDVHGFAVSFLNWDRAQPSGGKRENCVLFSQSAQGKWSDEACRSSKRYICEFIIPTRTRPLEQKLISEEDLAANDILDYKDDDDKV",glycan array binding signal (z-score),[1],-0.588
same,glycan array binding signal (z-score),[2],2.16
same,glycan array binding signal (z-score),[3],-0.377
same,glycan array binding signal (z-score),[4],-0.431
same,glycan array binding signal (z-score),[5],-0.336
same,glycan array binding signal (z-score),[6],-0.291
same,glycan array binding signal (z-score),[7],0.129
same,glycan array binding signal (z-score),[8],0.092
same,glycan array binding signal (z-score),[9],-0.231
same,glycan array binding signal (z-score),[10],0.142
same,glycan array binding signal (z-score),[11],9.55
same,glycan array binding signal (z-score),Gal(a1-3)GalNAc,-0.387
same,glycan array binding signal (z-score),[12],-0.229
same,glycan array binding signal (z-score),[13],0.774
same,glycan array binding signal (z-score),[14],-0.462
same,glycan array binding signal (z-score),[15],-0.166
same,glycan array binding signal (z-score),[16],2.08
same,glycan array binding signal (z-score),[17],0.004
same,glycan array binding signal (z-score),[18],-0.209
same,glycan array binding signal (z-score),[19],2.03
same,glycan array binding signal (z-score),[20],-0.229
same,glycan array binding signal (z-score),[21],2.63
same,glycan array binding signal (z-score),[22],3.07
same,glycan array binding signal (z-score),[23],2.1
same,glycan array binding signal (z-score),[24],11.2
same,glycan array binding signal (z-score),[25],3.47
same,glycan array binding signal (z-score),[26],0.004
same,glycan array binding signal (z-score),Gal3S6S(b1-4)GlcNAc,-0.251
same,glycan array binding signal (z-score),Gal6S(b1-4)Glc6S,0.254
same,glycan array binding signal (z-score),Gal6S(b1-4)GlcNAc6S,0.049
same,glycan array binding signal (z-score),[27],0.242
same,glycan array binding signal (z-score),[28],-0.295
same,glycan array binding signal (z-score),[29],-0.522
same,glycan array binding signal (z-score),[30],-0.255
same,glycan array binding signal (z-score),GlcNAc(b1-3)Man,-0.185
same,glycan array binding signal (z-score),[31],-0.456
same,glycan array binding signal (z-score),[32],-0.159
same,glycan array binding signal (z-score),[33],-0.15
same,glycan array binding signal (z-score),[34],-0.322
same,glycan array binding signal (z-score),[35],-0.444
same,glycan array binding signal (z-score),[36],-0.245
same,glycan array binding signal (z-score),[37],-0.618
same,glycan array binding signal (z-score),[38],-0.321
same,glycan array binding signal (z-score),Neu5Ac(a2-6)Gal,-0.301
same,glycan array binding signal (z-score),[39],0.007
same,glycan array binding signal (z-score),[40],-0.03
same,glycan array binding signal (z-score),[41],2.94
same,glycan array binding signal (z-score),[42],3.49
